Test results from PubChem BioAssay AID2796 (The Scripps Research Institute Molecular Screening Center, 2010).
About 8,000 (2.5%) of roughly 320,000 compounds were called active. Cut-off read from the data, not from the text of the source: active = activation above about 47%; inactive = the rest. What follows is part of a selection rich in actives, with near analogues and random picks from the rest.

biological target: Aryl hydrocarbon receptor (Homo sapiens) (UniProt P35869); test: AHR activators, primary screen, cell-based, luminescence, luciferase reporter, human (AID 2796); settings: AHR-responsive luciferase reporter cells, at 5 µM, hits give high values;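 note: 0% = vehicle wells and 100% = reference agonist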
Sequence (P35869 whole entry, looked up): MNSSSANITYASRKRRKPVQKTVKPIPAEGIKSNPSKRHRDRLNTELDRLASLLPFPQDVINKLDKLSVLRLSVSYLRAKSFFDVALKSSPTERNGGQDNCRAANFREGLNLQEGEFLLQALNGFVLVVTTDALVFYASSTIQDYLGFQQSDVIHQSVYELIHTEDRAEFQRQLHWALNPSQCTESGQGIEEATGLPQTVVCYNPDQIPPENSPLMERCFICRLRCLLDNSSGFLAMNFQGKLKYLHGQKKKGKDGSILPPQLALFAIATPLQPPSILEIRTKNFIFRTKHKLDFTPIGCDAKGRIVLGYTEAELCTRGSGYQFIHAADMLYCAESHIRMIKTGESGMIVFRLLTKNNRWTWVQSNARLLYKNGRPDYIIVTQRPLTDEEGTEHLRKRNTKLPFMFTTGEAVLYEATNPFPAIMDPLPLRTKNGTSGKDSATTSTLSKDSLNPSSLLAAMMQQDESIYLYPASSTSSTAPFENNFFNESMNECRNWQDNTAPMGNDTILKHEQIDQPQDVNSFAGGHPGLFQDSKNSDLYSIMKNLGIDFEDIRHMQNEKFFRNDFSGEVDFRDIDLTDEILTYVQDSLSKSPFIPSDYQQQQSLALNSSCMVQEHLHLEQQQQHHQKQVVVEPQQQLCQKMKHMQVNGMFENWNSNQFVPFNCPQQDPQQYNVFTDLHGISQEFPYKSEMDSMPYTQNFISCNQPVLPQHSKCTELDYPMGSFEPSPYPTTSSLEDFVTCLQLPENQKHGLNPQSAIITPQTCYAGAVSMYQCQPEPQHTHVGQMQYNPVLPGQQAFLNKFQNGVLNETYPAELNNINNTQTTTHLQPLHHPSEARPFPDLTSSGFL

SMILES | activation
CC(NC(=O)CN(C)S(=O)(=O)c1ccc(F)cc1)C1CC2CCC1C2 (configuration not stated) | -0.07% (inactive)
O=S(=O)(Nc1ccc(Oc2ncccn2)c(Cl)c1)c1ccc(F)cc1 | -0.48% (inactive)
CCc1ccc(Oc2nc([N+](=O)[O-])nn2C)cc1 | -3.57% (inactive)
O=C(NC(C(=O)NCCN1CCOCC1)C12CC3CC(CC(C3)C1)C2)C1CCCCC1 (configuration not stated) | 2.26% (inactive)
Cc1ccnc(-n2sc3ccccc3c2=O)n1 | 98.3% (active)
CCC(C)(C(=O)NC1CCCCC1)N(C)C(=O)c1ccc2c(c1)OCO2 (configuration not stated) | -0.09% (inactive)
COc1ccc(N2CCN(C(=O)c3ccc(N4CCCCS4(=O)=O)cc3)CC2)cc1 | 1.84% (inactive)
COCCSc1nnc(NC(=O)CCS(=O)(=O)Cc2ccccc2)s1 | 22.7% (inactive)
O=C(Nc1ccncc1)c1cc2ccccc2o1 | 0.11% (inactive)
Cc1cccc(NC(=O)c2cccnc2Cl)n1 | -1.7% (inactive)
CCCCn1c(N)c(N(CCOC)C(=O)CSCC(=O)Nc2cccc(C)c2)c(=O)[nH]c1=O | 1.66% (inactive)
NS(=O)(=O)c1ccc(-c2ccc(/C=C3\SC(=O)NC3=O)o2)cc1 | 125% (active)
Cc1nnc(NCCO)c2ccccc12 | -2.09% (inactive)
NC(=O)C1(N2CCCCC2)CCN(C(=O)c2ccc(C#Cc3ccccc3)o2)CC1 | 0.68% (inactive)
N#CC1(C#N)C(C(=O)C23CC4CC(CC(C4)C2)C3)C12CCOCC2 (configuration not stated) | -2.81% (inactive)
COC(=O)c1ccccc1NC(=O)CSc1ccccn1 | 0.37% (inactive)
Fc1ccccc1/C=N/n1c(-c2cccnc2)n[nH]c1=S | 5.29% (inactive)
N#CC1=C(N)Oc2c(ccc3cccnc23)C1c1ccncc1 (configuration not stated) | -0.63% (inactive)
Cc1cnc(C(=O)OCc2c(C)cc(C(C)(C)C)cc2C)cn1 | 3.96% (inactive)
C=CCNc1nc(C)nc(OC)n1 | -0.26% (inactive)
Cc1cccc(OCC(O)CN2CCN(CCN3C(=O)c4cccc5cccc(c45)C3=O)CC2)c1C (configuration not stated) | 1.57% (inactive)

SMILES | activation
CCc1cc2c(=O)c(-c3ccon3)c(N)oc2cc1OC | 59.6% (active)
O=C(CCCCCN1C(=O)c2cccc3cccc(c23)C1=O)NCc1ccco1 | 76.8% (active)
COc1ccc2c(c1)CC[C@@H]1[C@@H]2CC[C@]2(C)C(=O)CC[C@@H]12 | -1.47% (inactive)
Nc1c(NCCc2ccccc2)c2ccccc2oc1=O | 67.9% (active)
COc1ccc2nc(NC(=O)NC3CCCCC3)sc2c1 | 5.23% (inactive)
CN1C(=O)/C(=C\c2ccc(-c3ccccc3)o2)SC1=S | 6.56% (inactive)
Cn1cc(CCC(=O)NC2CC2)c2ccccc21 | 27.1% (inactive)
COc1ccc2sc(-c3ccc(S(C)(=O)=O)cc3)c(C#Cc3cncn3C)c2c1 | 39.3% (inactive)
CCOC(=O)c1nc(C)n(-c2ccc(Cl)cc2Cl)n1 | 2.68% (inactive)
C=CCN(CC=C)S(=O)(=O)c1ccc(C(=O)Nc2nc3c(s2)CCc2ccccc2-3)cc1 | 50.7% (active)
C[C@H](NC(=O)C1CCN(S(=O)(=O)c2ccccc2)CC1)C(=O)NCc1ccccc1 | 1.44% (inactive)
CCCNC(=O)c1cnc(-c2ccccc2)nc1-c1ccccc1 | 3.22% (inactive)
O=C1c2ccccc2C(=O)N1c1cccc2ccccc12 | 0.6% (inactive)
O=C(NC1CCCC1)C1CCN(C(=O)Nc2cccc(Cl)c2)CC1 | 0.72% (inactive)
COc1c(O)cccc1-c1nnn(CCC(=O)OCC(=O)c2ccccc2)n1 | 1.67% (inactive)
Cc1ccc(C2Nc3cccc4cccc(c34)N2)cc1 | 30.3% (inactive)
COc1ccc(NS(=O)(=O)c2cc(NC(=O)c3ccc(S(=O)(=O)N(C)C)cc3)ccc2N2CCOCC2)cc1 | 0.52% (inactive)
CC(C)C(NC(=O)c1cccc(S(=O)(=O)N2CCOCC2)c1)C(=O)NCCc1ccccn1 (configuration not stated) | -6.5% (inactive)
O=C(Nn1cnc2ccccc2c1=O)c1ccccc1 | 4.61% (inactive)
Cc1nn(-c2cc(Cl)ccc2N)c(=O)c2ccccc12 | 0.58% (inactive)
COc1ccc(Cl)cc1NS(=O)(=O)c1cccc(C(=O)NCC2CCCO2)c1 (configuration not stated) | -1.04% (inactive)

SMILES | activation
CCOC(=O)N1CCN(C(=O)c2ccccc2SCC(=O)NCC2CCCCC2)CC1 | 1.83% (inactive)
COc1ccc(-c2nc(-c3ccccc3)no2)c(OC)c1 | 70.8% (active)
Nc1nonc1-n1nnc(C(=O)N/N=C/c2c[nH]c3ccccc23)c1-c1ccccc1 | 15.2% (inactive)
CCCCc1ccc(NS(=O)(=O)c2cccc(C(=O)N3CCCN(C)CC3)c2)cc1 | -1.46% (inactive)
CCCCCCC(=O)Nc1nc(C)c(-c2csc(Nc3cccc(OC)c3)n2)s1 | 34.4% (inactive)
Cc1cccc(C)c1NC(=O)C1CCCN1C(=O)OC(C)(C)C (configuration not stated) | 4.06% (inactive)
COc1ccccc1NC(=O)C1=C(C)Nc2ncnn2C1c1ccc(C)o1 (configuration not stated) | 13.1% (inactive)
CCn1c2ccccc2c2cc(NC(=O)COC(=O)c3ccccc3Br)ccc21 | 62.5% (active)
COc1ccccc1C(=O)NCC(=O)OCC(=O)NNC(=O)c1ccc(Br)cc1 | 0.52% (inactive)
CCCCCCC(=O)Nc1nc(C)c(-c2csc(Nc3cc(Cl)ccc3OC)n2)s1 | 40.2% (inactive)
COc1cccc(C2c3[nH]c4ccccc4c3CCN2Cc2cccc(C)n2)c1 (configuration not stated) | 17.2% (inactive)
Cc1ccc2nc(-c3ccccn3)cc(C(=O)Nc3ccc4c(c3)OCO4)c2c1 | 47.8% (active)
O=C(c1ccc(F)cc1)N1CCC(n2nnc3ccccc32)CC1 | -1.01% (inactive)
c1cnc(N2CCN(c3ccc4ccccc4n3)CC2)nc1 | 120% (active)
Cc1cccc2cc(C#N)c(N3CCCC3)nc12 | 51.3% (active)
CCc1ccc(N(C(=O)c2csnn2)C(C(=O)NC2CCCCC2)c2ccncc2)cc1 (configuration not stated) | 3.1% (inactive)
CCNCCC(=O)N1c2ccccc2Sc2ccc(NC(=O)OCC)cc21 | 12.7% (inactive)
CC(=O)Nc1ccc(S(=O)(=O)NCCC(=O)N2CCN(c3ccccc3Cl)CC2)cc1 | 0.74% (inactive)
COc1cc2ccccc2cc1C(=O)N1CCOCC1 | 0.61% (inactive)
Cc1c(C(=O)NCC(c2ccco2)N2CCCC2)oc2ccc(Cl)cc12 (configuration not stated) | 91.5% (active)
